In PMC5540273 (PLoS ONE, 2017):
Where two headings read alike, the source gives them in different places.

How the values were obtained:
RIPK2 = settings: concentration: 1 μM, replicates: in singlicate; n = 1
RIPK4 = settings: concentration: 1 μM, replicates: in singlicate; n = 1
RIPK5 = settings: concentration: 1 μM, replicates: in singlicate; n = 1
ROCK1 = settings: n = 1
ROCK2 = settings: concentration: 1 μM, replicates: in singlicate; n = 1
ROS1 = settings: concentration: 1 μM, replicates: in singlicate; n = 1
[1] = tested on: RPS6KA4(Kin.Dom.1-N-terminal); settings: concentration: 1 μM, replicates: in singlicate; n = 1
[2] = tested on: RPS6KA4(Kin.Dom.2-C-terminal); settings: concentration: 1 μM, replicates: in singlicate; n = 1
[3] = tested on: RPS6KA5(Kin.Dom.1-N-terminal); settings: concentration: 1 μM, replicates: in singlicate; n = 1
[4] = tested on: RPS6KA5(Kin.Dom.2-C-terminal); settings: concentration: 1 μM, replicates: in singlicate; n = 1
[5] = concentration: 1 μM, replicates: in singlicate
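Also: KINOMEscan kinase panel screen.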

| SMILES | %Inh (RIPK2) [%] | %Inh (RIPK4) [%] | %Inh (RIPK5) [%] | %Inh (ROCK1; [5]) [%] | %Inh (ROCK2) [%] | %Inh (ROS1) [%] | %Inh [1] [%] | %Inh [2] [%] | %Inh [3] [%] | %Inh [4] [%] | %Inh (ROCK1; 1 µM) [%] |
| --- | --- | --- | --- | --- | --- | --- | --- | --- | --- | --- | --- |
| COc1ccc(CNC(=O)NC2CCN(c3ccnc(Nc4ccc(F)cc4)n3)C2)cc1 (stereo not shown) [GSK1379706] | 19 | 0 | 15 | 29 | 27 | 12 | 0 | 0 | 13 | 27 |  |
| COc1cc2ncn(-c3cc(OCc4ccncc4)c(C(N)=O)s3)c2cc1OC [GSK336313] | 13 | 22 | 1 | 0 | 0 | 28 | 19 | 0 | 4 | 4 |  |
| COc1ccc(-n2cnc3c(N)ncnc32)cc1 [SKF-97236] | 15 | 9 | 10 | 5 | 20 | 0 | 12 | 0 | 15 | 0 |  |
| COc1cc(Nc2nccc(N3CCC(NC(=O)C(C)c4ccc(Cl)cc4)C3)n2)cc(OC)c1OC (stereo not shown) [GSK1379757] | 0 | 0 | 16 | 0 | 0 | 31 | 0 | 0 | 0 | 0 |  |
| O=C(Nc1n[nH]c2nc(-c3ccccc3)c(Cl)cc12)C1CC1 [SB-734909] | 0 | 10 | 16 | 24 | 6 | 0 | 0 | 0 | 0 | 0 |  |
| O=C(Nc1n[nH]c2cc(-c3ccccc3F)ccc12)C1CC1 [SB-733371] | 11 | 13 | 0 | 0 | 0 | 4 | 0 | 0 | 0 | 0 |  |
| COc1ccc(-c2coc3ccc(-c4nnc(SCc5cccc(C#N)c5)o4)cc23)cc1 | 12 | 16 | 12 | 0 | 24 | 18 | 0 | 13 | 29 | 0 |  |
| Nc1nccc2scc(-c3ccc4c(c3)CCN4C(=O)Cc3ccccc3)c12 [GSK2576924] | 58 | 3 | 12 | 0 | 38 | 18 | 13 | 0 | 25 | 14 |  |
| COc1cc2ncn(-c3cc(OCCCc4ccccc4)c(C(N)=O)s3)c2cc1OC [GSK205189] | 20 | 0 | 0 | 0 | 0 | 13 | 5 | 0 | 0 | 0 |  |
| COc1cc2ncn(-c3cc(OCc4ccncc4Br)c(C(N)=O)s3)c2cc1OC [GW854278] | 26 | 0 | 9 | 11 | 0 | 6 | 2 | 0 | 0 | 7 |  |
| CCS(=O)c1ccc(-c2coc3ccc(-c4nnc(C)o4)cc23)cc1 (stereo not shown) | 0 | 7 | 0 | 0 | 28 | 15 | 24 | 11 | 2 | 0 |  |
| CCC(=O)c1c(-c2ccccc2)c2cc(Cl)ccc2c(=O)n1Cc1cc(S(C)(=O)=O)n(CC(F)F)n1 | 2 | 0 | 18 | 0 | 0 | 0 | 0 | 0 | 0 | 0 |  |
| Cc1c(Cn2c(C)nn3c(=O)cc(N4CCO[C@H](C)C4)nc23)cccc1C(F)(F)F [GSK2373690] | 4 | 0 | 0 | 7 | 0 | 4 | 16 | 0 | 27 | 15 |  |
| CCc1ccc(-c2ccc3c(c2)-c2nn(C)cc2S(=O)(=O)N3C)cc1 | 0 | 0 | 0 | 0 | 0 | 0 | 0 | 0 | 0 | 0 |  |
| CCCC(=O)Nc1n[nH]c2ncc(-c3cccc4ccccc34)cc12 [SB-642057] | 28 | 36 | 10 | 0 | 3 | 0 | 14 | 0 | 16 | 0 |  |
| COc1cccc(-n2cnc3c(N)ncnc32)c1 [SKF-97416] | 1 | 43 | 18 | 66 | 60 | 0 | 19 | 7 | 0 | 0 |  |
| CCn1c(-c2nonc2N)nc2ccccc21 [SB-693162/GW549034] | 0 | 6 | 53 |  | 76 | 0 | 0 | 40 | 0 | 0 | 78 |

| SMILES | %Inh (RIPK2) [%] | %Inh (RIPK4) [%] | %Inh (RIPK5) [%] | %Inh (ROCK1; [5]) [%] | %Inh (ROCK2) [%] | %Inh (ROS1) [%] | %Inh [1] [%] | %Inh [2] [%] | %Inh [3] [%] | %Inh [4] [%] | %Inh (ROCK1; 1 µM) [%] |
| --- | --- | --- | --- | --- | --- | --- | --- | --- | --- | --- | --- |
| Cc1nnc(-c2ccc(C)c(-c3ccc(C(=O)O)cc3)c2)o1 [GW608005] | 0 | 9 | 0 | 0 | 0 | 0 | 0 | 0 | 9 | 0 |  |
| COc1ccc(-c2cc3c(C)nc(N)nc3n([C@H]3CC[C@H](O)CC3)c2=O)cn1 | 0 | 0 | 0 | 0 | 0 | 0 | 5 | 0 | 0 | 0 |  |
| Cc1cccc(-c2nc(Nc3ccc4c(cnn4C)c3)c3ccccc3n2)n1 [GW876731] | 0 | 10 | 0 | 41 | 0 | 12 | 12 | 0 | 0 | 0 |  |
| Cl.NS(=O)(=O)c1cccc(Nc2cc(-c3ccc(F)cc3)n[nH]2)c1 [GW824645] | 0 | 15 | 22 | 0 | 18 | 11 | 17 | 0 | 0 | 3 |  |
| COC(=O)c1c(-c2ccccc2)c2cc(Br)ccc2c(=O)n1Cc1ccc(NC(=O)CCC(=O)O)cc1 | 12 | 20 | 21 | 8 | 0 | 0 | 0 | 9 | 23 | 0 |  |
| O=C(NCCNc1ccnc(Nc2ccc(F)cc2)n1)Nc1ccc2c(c1)OCO2 [GSK1379882] | 0 | 11 | 0 | 0 | 0 | 0 | 0 | 0 | 9 | 10 |  |
| Nc1nc(-c2ccccc2F)c(-c2ccnc3ccccc23)s1 [GW560459] | 98 | 0 | 0 | 14 | 24 | 4 | 3 | 0 | 10 | 1 |  |
| CN1C(=O)C(Nc2cc(Cl)c(O)c(Cl)c2)=C(c2ccc(Cl)cc2)C1=O [SB-404321] | 0 | 32 | 0 | 6 | 0 | 0 | 0 | 0 | 0 | 0 |  |
| O=C(Nc1ccc2c(c1)OCO2)NC1CCN(c2ccnc(NCc3ccc(F)cc3)n2)CC1 [GSK1379859] | 10 | 0 | 10 | 74 | 47 | 0 | 13 | 0 | 9 | 0 |  |
| Cc1ccc(-c2ccc3c(ccc4sc5c(c43)NC[C@@H](C)N=C5N(C)C)n2)cn1 | 0 | 0 | 0 | 0 | 0 | 0 | 0 | 0 | 0 | 0 |  |
| CCC(=O)c1c(-c2ccccc2)c2cc(Cl)ccc2c(=O)n1Cc1cc(C(=O)NC2CC2)n(C)n1 | 0 | 0 | 18 | 11 | 0 | 0 | 0 | 6 | 15 | 1 |  |
| O=c1cc(N2CCOCC2)nc2n(Cc3ccc(F)c(Cl)c3)ccn12 [GSK2297099] | 0 | 27 | 0 | 0 | 0 | 0 | 4 | 0 | 16 | 27 |  |
| Nc1ncnc2c1ncn2-c1cccc2ccccc12 [SKF-97184] | 7 | 8 | 5 | 67 | 0 | 0 | 10 | 0 | 10 | 2 |  |
| COc1cccc(C2=C(N(C)c3ccccc3)C(=O)NC2=O)c1 [SB-334865] | 17 | 19 | 0 | 0 | 12 | 0 | 8 | 0 | 20 | 0 |  |
| COc1cc2ncn(-c3cc(OCc4ccc(S(C)(=O)=O)cc4)c(C(N)=O)s3)c2cc1OC [GW869979] | 0 | 35 | 3 | 45 | 32 | 0 | 0 | 38 | 0 | 14 |  |
| Cc1ccccc1COc1cc(-n2cnc3cc(Cl)ccc32)sc1C(N)=O [GW813349] | 12 | 15 | 0 | 8 | 6 | 0 | 10 | 22 | 0 | 5 |  |
| FC(F)(F)c1ccc(-c2ncn(CCCN3CCOCC3)c2-c2ccncc2)cc1 [SB-217780] | 0 | 61 | 0 | 27 | 0 | 0 | 1 | 11 | 0 | 0 |  |
